From PubChem BioAssay (NCATS)
Inconclusive results are not listed. The source made the active and inactive calls. The call rests on the fitted dose curve; in most records, active means well fitted curve in the direction sought with a large enough effect; inconclusive means small, poorly fitted or top-dose-only effect, or another doubt; inactive means no such curve, though single readings can be large; an effect the other way counts as inactive or inconclusive.

Columns and labels:
[1] = qHTS of pediatric cancer cell lines to identify multiple opportunities for drug repurposing: Confirmatory screen for DAOY cells (AID 1347114); settings: DAOY medulloblastoma cells viability, cytotoxicity qHTS; series mostly up to 45.9 µM; further: nearly all actives have a fitted effect of over 65% in size; further: potency means the concentration at half of the fitted maximal effect
In short: (§1)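 Viability measured as metabolically active cells via CellTiter-Glo luminescence following 48 hours of compound exposure, 11-point dilutions in confirmatory testing. 500-1,000 cells/well plated 5 hours before dosing; controls were DMSO and 2.3 µM bortezomib.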

[2] = qHTS of pediatric cancer cell lines to identify multiple opportunities for drug repurposing: Confirmatory screen for NB-EBc1 cells (AID 1347115); settings: NB-EBc1 neuroblastoma cells, viability (cytotoxicity); series mostly up to 45.9 µM;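 further: cells exposed to compound for 48 h before the viability read; nearly all actives have a fitted effect of over 45% in size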; further: potency means the concentration at half of the fitted maximal effect
In short: (§2)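 Cells (500-1,000/well) in growth media were settled 5 h at 37 degrees C, then given compounds for 48 h. Viability was read as CellTiter-Glo luminescence. Primary runs used MIPE at 11 points (0.78 nM-46 µM) and NPC at 8 points (0.59 nM-46 µM); follow-ups used 11 points.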

[3] = qHTS of pediatric cancer cell lines to identify multiple opportunities for drug repurposing: Confirmatory screen for TC32 cells (AID 1347118); settings: TC32 Ewing sarcoma cells viability qHTS; series mostly up to 45.9 µM;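 further: cells exposed to compound for 48 h before the read; nearly all actives have a fitted effect of over 65% in size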; further: potency means the concentration at half of the fitted maximal effect
In short: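 qHTS, TC32, 48 h drug treatment, CellTiter-Glo luminescence as a proxy for metabolically active cells; primary top concentration 46 µM (MIPE 11-pt, NPC 8-pt); confirmatory 11-pt.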

[4] = qHTS of pediatric cancer cell lines to identify multiple opportunities for drug repurposing: Confirmatory screen for control Hh wild type fibroblast cells (AID 1347121); settings: viability qHTS; series mostly up to 45.9 µM; further: nearly all actives have a fitted effect of over 70% in size
In short: as §2

[5] = qHTS of pediatric cancer cell lines to identify multiple opportunities for drug repurposing: Confirmatory screen for U-2 OS cells (AID 1347122); settings: U-2 OS osteosarcoma cell viability; series mostly up to 45.9 µM; further: nearly all actives have a fitted effect of over 65% in size; further: potency means the concentration at half of the fitted maximal effect
In short: as §2

[6] = qHTS of pediatric cancer cell lines to identify multiple opportunities for drug repurposing: Confirmatory screen for Rh41 cells (AID 1347123); settings: Rh41 rhabdomyosarcoma cells, viability/cytotoxicity qHTS; series mostly up to 45.9 µM;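 further: potency means the concentration at half of the fitted maximal effect; 48 h compound exposure; nearly all actives have a fitted effect of over 60% in size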
In short: as §2

[7] = qHTS of pediatric cancer cell lines to identify multiple opportunities for drug repurposing: Confirmatory screen for LAN-5 cells (AID 1347113); settings: LAN-5 neuroblastoma cell viability; series mostly up to 45.9 µM; further: nearly all actives have a fitted effect of over 65% in size; further: potency means the concentration at half of the fitted maximal effect
In short: as §2

[8] = qHTS of pediatric cancer cell lines to identify multiple opportunities for drug repurposing: Confirmatory screen for SJ-GBM2 cells (AID 1347116); settings: SJ-GBM2 glioblastoma cells, viability; series mostly up to 45.9 µM; further: nearly all actives have a fitted effect of over 60% in size; further: potency means the concentration at half of the fitted maximal effect
In short: as §1

[9] = qHTS of pediatric cancer cell lines to identify multiple opportunities for drug repurposing: Confirmatory screen for BT-37 cells (AID 1347117); settings: BT-37 pediatric cancer cells, viability; activity change, negative = cytotoxic: at 45.9 µM (top of the series); further: nearly all actives have a fitted effect of over 55% in size; further: potency means the concentration at half of the fitted maximal effect
In short: as §2

[10] = qHTS of pediatric cancer cell lines to identify multiple opportunities for drug repurposing: Confirmatory screen for MG 63 (6-TG R) cells (AID 1347119); settings: MG-63 (6-TG resistant) osteosarcoma viability; series mostly up to 45.9 µM; further: nearly all actives have a fitted effect of over 55% in size; further: potency means the concentration at half of the fitted maximal effect
In short: as §2

Compound | Potency [1] | Potency [2] | Potency [3] | Potency [4] | Potency [5] | Potency [6] | Potency [7] | Potency [8] | Potency [9] | Potency [10]
O=C(O)C[C@H](O)C[C@H](O)C=Cc1c(C2CC2)nc2ccccc2c1-c1ccc(F)cc1 | 1.47 µM (active) | inactive | 2.93 µM (active) | inactive | 1.65 µM (active) | 4.65 µM (active) | – | – | – | –
CC(=O)O[C@H]1C[C@@H]2CC[C@H]3[C@H]4C[C@H]([N+]5(C)CCCCC5)[C@@H](OC(C)=O)[C@@]4(C)CC[C@@H]3[C@@]2(C)C[C@H]1N1CCCCC1 | – | – | 2.33 µM (active) | – | inactive | 7.37 µM (active) | 4.14 µM (active) | 14.7 µM (active) | 3.29 µM (active) | inactive
O=C(O)c1ccc(Nc2ncc3c(n2)-c2ccc(Cl)cc2C(c2c(F)cccc2F)=NC3)cc1 | – | – | 1.47 µM (active) | inactive | 4.14 µM (active) | 2.33 µM (active) | inactive | – | – | –
O=C(C=Cc1ccc(CN(CCO)CCc2c[nH]c3ccccc23)cc1)NO | 0.261 µM (active) | – | – | – | 0.165 µM (active) | 0.0585 µM (active) | – | – | – | –
NC(=O)Nc1cc(-c2ccc(CN3CCOCC3)cc2)sc1C(N)=O | – | – | 0.414 µM (active) | – | 11.7 µM (active) | 13.1 µM (active) | – | – | 18.5 µM (active) | 3.69 µM (active)
COC(=O)C=CC(=O)OC | inactive | 20.8 µM (active) | 3.29 µM (active) | inactive | – | 23.3 µM (active) | – | inactive | 3.29 µM (active) | 13.1 µM (active)
COC(=O)C1C2CC3c4[nH]c5cc(OC)ccc5c4CCN3CC2CC(OC(=O)c2cc(OC)c(OC)c(OC)c2)C1OC (stereo not given) | – | – | – | inactive | 20.8 µM (active) | 11.7 µM (active) | 14.7 µM (active) | – | 1.47 µM (active) | –
C[C@@]12C(=O)OC(=O)[C@@]1(C)C1CCC2O1 | 2.61 µM (active) | 2.08 µM (active) | 3.69 µM (active) | – | 1.85 µM (active) | 1.85 µM (active) | – | 6.57 µM (active) | 2.08 µM (active) | 1.47 µM (active)
COc1cc([C@@H]2c3cc4c(cc3[C@@H](O[C@@H]3O[C@@H]5CO[C@@H](c6cccs6)O[C@@H]5[C@H](O)[C@@H]3O)[C@H]3COC(=O)[C@H]23)OCO4)cc(OC)c1O | 5.22 µM (active) | – | 0.131 µM (active) | inactive | 2.33 µM (active) | 0.585 µM (active) | – | – | 0.261 µM (active) | –
N#Cc1c(C2CCNCC2)cc(-c2c(O)cccc2OCC2CC2)nc1N | 16.5 µM (active) | inactive | inactive | inactive | – | 3.29 µM (active) | – | – | – | –
CNC(=O)c1cccc(-c2ccc3c(N4CCOC[C@H]4C)nc(N4CCOC[C@H]4C)nc3n2)c1 | – | – | 0.737 µM (active) | – | 0.261 µM (active) | 0.585 µM (active) | 2.33 µM (active) | 2.61 µM (active) | – | 0.522 µM (active)
O=C1NC(=O)[C@@H](c2cn3c4c(cccc24)CCC3)[C@H]1c1c[nH]c2ccccc12 | 2.08 µM (active) | – | 0.827 µM (active) | – | 1.17 µM (active) | – | – | – | 1.85 µM (active) | 1.17 µM (active)
Oc1cc(-c2nc(-c3ccccc3)[nH]c2-c2ccncc2)ccc1Cl | – | – | 7.37 µM (active) | – | 18.5 µM (active) | 16.5 µM (active) | 6.57 µM (active) | 7.37 µM (active) | 2.61 µM (active) | inactive
COc1cc(C=CC(=O)CC(=O)C=Cc2ccc(O)c(OC)c2)ccc1O | – | – | 9.55 µM (active) | – | – | 17 µM (active) | 26.9 µM (active) | – | 30.2 µM (active) | 26.9 µM (active)
CCOc1cc2ncc(C#N)c(Nc3ccc(OCc4ccccn4)c(Cl)c3)c2cc1NC(=O)C=CCN(C)C | – | – | – | – | – | 2.93 µM (active) | – | 4.14 µM (active) | – | –
CNC(=O)Nc1ccc(-c2nc(N3CC4CCC(C3)O4)c3cnn(C4CCC5(CC4)OCCO5)c3n2)cc1 | – | – | 0.369 µM (active) | – | 0.522 µM (active) | 0.131 µM (active) | 0.585 µM (active) | 1.04 µM (active) | 0.104 µM (active) | 0.0329 µM (active)
CCc1cc(C(C)=NOCc2ccc(C3CCCCC3)c(C(F)(F)F)c2)ccc1CN1CC(C(=O)O)C1 | – | inactive | 9.27 µM (active) | inactive | inactive | – | – | – | – | inactive
Cn1cc(-c2cnn3c(N)c(Br)c([C@H]4CCCNC4)nc23)cn1 | – | – | 5.85 µM (active) | inactive | 2.93 µM (active) | 23.3 µM (active) | 5.85 µM (active) | – | 3.69 µM (active) | –
N#Cc1c(NC(=O)c2cccc3ccccc23)sc2c1CCCC2 | – | – | 0.233 µM (active) | inactive | 0.657 µM (active) | – | – | – | 0.827 µM (active) | 0.329 µM (active)
FC(F)c1nc2ccccc2n1-c1nc(N2CCOCC2)nc(N2CCOCC2)n1 | – | – | 0.928 µM (active) | – | 4.65 µM (active) | 2.93 µM (active) | 1.47 µM (active) | inactive | 1.47 µM (active) | 0.928 µM (active)
C[N+](C)([O-])CCNc1ccc(NCC[N+](C)(C)[O-])c2c1C(=O)c1c(O)ccc(O)c1C2=O | – | inactive | 4.14 µM (active) | inactive | inactive | 18.5 µM (active) | – | – | – | inactive
O=C(NCc1ccccc1)[C@H](Cc1ccccc1)NC(=O)[C@@H]1O[C@@H]1C(=O)NCCc1ccc(O)cc1 | – | – | 0.165 µM (active) | inactive | inactive | – | – | inactive | – | –
NC(=O)Nc1sc(-c2ccc(F)cc2)cc1C(N)=O | inactive | – | 5.22 µM (active) | inactive | 14.7 µM (active) | – | – | inactive | – | 11.7 µM (active)
COc1cc(C[C@@H](CO)[C@H](CO)Cc2ccc(O)c(OC)c2)ccc1O | – | inactive | 9.27 µM (active) | inactive | – | – | – | – | inactive | inactive
Cc1ncc(-c2ccnc(Nc3ccc(S(C)(=O)=O)cc3)n2)n1C(C)C | 13.1 µM (active) | – | 4.65 µM (active) | inactive | 3.29 µM (active) | 2.93 µM (active) | – | 2.61 µM (active) | 3.29 µM (active) | inactive
COc1ccc(Nc2cc(-c3cnc(N)nc3)nc(N3CCOCC3)n2)cn1 | – | – | 3.69 µM (active) | inactive | 9.27 µM (active) | 4.14 µM (active) | 2.33 µM (active) | 2.61 µM (active) | 10.4 µM (active) | 1.31 µM (active)
CN(CC(=O)N(Cc1ccc(C2CCCCC2)cc1)c1ccc(C(=O)O)c(O)c1)S(=O)(=O)c1c(F)c(F)c(F)c(F)c1F | – | inactive | 26.1 µM (active) | inactive | – | – | – | inactive | 26.1 µM (active) | 20.8 µM (active)
O=C1NCCc2[nH]c(-c3ccncc3)cc21 | 4.14 µM (active) | – | 4.14 µM (active) | inactive | 2.93 µM (active) | 2.33 µM (active) | – | – | 2.33 µM (active) | 8.27 µM (active)
COc1cc2ncnc(Nc3cccc(Br)c3)c2cc1OC | – | – | 9.27 µM (active) | inactive | inactive | 11.7 µM (active) | 16.5 µM (active) | 3.69 µM (active) | 18.5 µM (active) | –
